Experimental data reported in PubChem BioAssay (NCI).
The panel holds about 83,000 compounds, 20% with a hit somewhere; the sample as a whole holds those more often.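 Single-concentration screen, 48 h exposure, 96-well plates. Endpoint: percent growth. Below 10 = active.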 A number with no mark means an inactive call. Calls of active or inactive are those of the source.

Experiments:
Assay in all cases: NCI-60 one-dose screen, 48 h (100 = growth as untreated, 0 = no growth, -100 = all killed)
Details in all cases: 10 µM unless noted
DU-145 prostate = tested on: DU-145 prostate
K-562 leukemia = tested on: K-562 leukemia
MALME-3M melanoma = tested on: MALME-3M melanoma
MDA-MB-231 breast = tested on: MDA-MB-231 breast
RXF 393 renal = tested on: RXF 393 renal
SF-268 CNS = tested on: SF-268 CNS
SF-295 CNS = tested on: SF-295 CNS
SF-539 CNS = tested on: SF-539 CNS
UACC-257 melanoma = tested on: UACC-257 melanoma
M14 melanoma = tested on: M14 melanoma
HCT-15 colon = tested on: HCT-15 colon
HT29 colon = tested on: HT29 colon
SNB-75 CNS = tested on: SNB-75 CNS
SNB-19 CNS = tested on: SNB-19 CNS
U251 CNS = tested on: U251 CNS
PC-3 prostate = tested on: PC-3 prostate
SK-MEL-5 melanoma = tested on: SK-MEL-5 melanoma
UACC-62 melanoma = tested on: UACC-62 melanoma
LOX IMVI melanoma = tested on: LOX IMVI melanoma
SK-MEL-28 melanoma = tested on: SK-MEL-28 melanoma

| SMILES | growth (DU-145 prostate) | growth (K-562 leukemia) | growth (MALME-3M melanoma) | growth (MDA-MB-231 breast) | growth (RXF 393 renal) | growth (SF-268 CNS) | growth (SF-295 CNS) | growth (SF-539 CNS) | growth (UACC-257 melanoma) | growth (M14 melanoma) | growth (HCT-15 colon) | growth (HT29 colon) | growth (SNB-75 CNS) | growth (SNB-19 CNS) [%] | growth (U251 CNS) | growth (PC-3 prostate) | growth (SK-MEL-5 melanoma) | growth (UACC-62 melanoma) | growth (LOX IMVI melanoma) | growth (SK-MEL-28 melanoma) |
| --- | --- | --- | --- | --- | --- | --- | --- | --- | --- | --- | --- | --- | --- | --- | --- | --- | --- | --- | --- | --- |
| COc1ccc(/C=C/c2c(C(=O)/C=C/c3cccs3)c(C)nc3ccccc23)cc1 | 82.7% | 43.1% | 107% | 78.2% | 77.4% | 85.3% | 86.3% | 95.9% | 83.8% | 89.3% | 59.5% | 77.7% | 72% | 85.1 | 85.6% | 63% | 70.3% | 59.1% | 84.5% | 92.4% |
| COc1cc(-c2nn(-c3ccccc3)cc2-c2ccnc(NCCNS(=O)(=O)c3ccc(Cl)cc3)n2)ccc1Cl | 50.7% | 27.7% | 70% | 53.5% | 34.9% | 41.2% | 30.6% | 60.3% | 34.8% | 24.3% | 30.3% | 11.3% | 49.1% | 49.9 | 28.4% | 18.3% | 32.6% | 41% | 32.3% |  |
| CCOc1c(C#N)nnc2c(C#N)c(NC(=O)c3ccccc3)nn12 | 109% | 98.6% | 103% | 100% | 110% | 98.8% | 104% | 95.3% | 97% | 99.1% | 106% | 106% | 79.8% | 100 | 95.6% | 100% | 99.4% | 101% | 95.5% |  |
| CNc1ccc(NC)c2c1C(=O)c1ccccc1C2=O | 92.6% | 96% | 120% | 77.2% | 75% | 76.4% | 65.9% | 56% | 85.2% | 113% | 77.1% | 98.7% | 52.3% | 85.5 | 87% | 84% | 93.6% | 87.9% | 84.9% |  |
| Cc1c(C(=O)OC(=NC2CCCCC2)NC2CCCCC2)sc2c1c(=O)nc1c(C#N)n[nH]n12 | 110% | 82.7% | 113% | 113% | 99.2% | 106% | 109% | 104% | 102% | 103% | 114% | 96.2% | 89.9% | 109 | 107% | 118% | 110% | 106% | 94.8% |  |
| O=C1OC(c2nc3ccccc3s2)=C/C1=C\c1ccc(O)cc1 | 111% | 102% | 100% | 87.2% | 119% | 100% | 101% | 93% | 114% | 105% | 111% | 99.5% | 92.7% | 97.2 | 107% | 88.8% | 104% | 89.1% | 94.3% | 107% |
| COC(=O)[C@]12CC[C@@H](C)[C@H](C)[C@@H]1C1=CC[C@@H]3[C@@]4(C)C(C=O)=C[C@@](C)(CO)[C@@H]4[C@H](O)C[C@@]3(C)[C@]1(C)CC2 | -30% (active) | 6.68% (active) | -70.7% (active) | -47.6% (active) | -82% (active) | -0.0873% (active) | -15.6% (active) | -44% (active) | -48.4% (active) | -51.5% (active) | -68.1% (active) | -37.7% (active) | 3.2% (active) | 24.4 | -19% (active) | -0.105% (active) | -85.7% (active) | -34.5% (active) | -97.9% (active) | -34.5% (active) |
| COc1cc(/C=C2\C(=O)ON=C2C)cc(OC)c1OC | 108% | 95% | 102% | 98.3% | 114% | 95.7% | 100% | 94.7% | 103% | 96% | 102% | 103% | 80.4% | 95.6 | 100% | 97.3% | 101% | 97% | 96.2% | 103% |
| CCCCCCN(CCCCCC)c1ccc(/C=C2/SC(=O)N(c3nc(N4CCCC4)nc(N4CCCC4)n3)C2=O)c(C)c1 | 77.3% | 37.5% | 71.5% | 85.7% | 84.7% | 73.2% | 56.7% | 114% | 72.6% | 69.3% | 57.9% | 51.8% | 83.3% | 84.4 | 53.9% | 53.2% | 58.6% | 52.7% | 71.8% | 74.3% |
| N#C/C(=C\c1ccc2c(c1)OCO2)n1nnc2cc(F)c(F)cc21 | 36.7% | 18% | 70.8% | 80.1% | 32.3% | 74.3% | 102% | 84.5% | 75% | 57% | 40.5% | 30.3% | 20.6% | 82.3 | 83.8% | 51.4% | 75.5% | 47.6% | 57.3% | 92.5% |
| COC(=O)[C@]12CC[C@@H](C)[C@H](C)[C@@H]1C1=CC[C@@H]3[C@@]4(C)C(C=O)=C[C@@](C)(COC(C)=O)C4=CC[C@@]3(C)[C@]1(C)CC2 | -6.88% (active) | 5.59% (active) | -65.5% (active) | -26.6% (active) | -58.9% (active) | -3.01% (active) | 0.263% (active) | -50.8% (active) | -41.3% (active) | -48.4% (active) | -41.6% (active) | -31.5% (active) | 15.7% | 29.8 | -25.8% (active) | 12.7% | -36.6% (active) | -11.1% (active) | -93.7% (active) | -60.2% (active) |
| CC1OC(O[C@H]2/C=C/C=C/C=C/C=C/C=C/C=C/C=C/[C@H](C)[C@@H](O)[C@@H](C)[C@H](C)OC(=O)CC(O)CC(O)CCC(O)C(O)CC(O)C[C@]3(O)C[C@H](O)C(C(=O)O)C(C2)O3)C(O)[C@H](N)C1O (stereo partly specified) | -29.9% (active) | 91.8% | -66% (active) | 58.7% | -64.4% (active) | -70.4% (active) | 65% | 17.2% | -76% (active) | 16.3% | 76.7% | 36.8% | 57.8% | 40.2 | -57.1% (active) | -54.6% (active) | 35.9% | -13% (active) | -12% (active) | -65.8% (active) |
| CCCCCc1nc2c(c3c1CCCC3)CCCC2 | 114% | 37.3% | 102% | 104% | 80% | 105% | 81.6% | 93.2% | 82.5% | 103% | 74.8% | 55.4% | 82.1% | 72.8 | 83.7% | 64.9% | 83.8% | 82.2% | 88.3% | 100% |
| O=C(CSc1nnc(-c2ccc(NC(=O)c3cccnc3)cc2)o1)Nc1cccc(Br)c1 | 102% | 66.3% | 93.1% | 93% | 111% | 102% | 87.2% | 70.6% | 102% | 101% | 90.6% | 107% | 72.1% | 62.9 | 68.7% | 82.8% | 92.9% | 104% | 93.6% | 110% |
| C[n+]1cccc(CC(=O)NO)c1 | 109% | 94.4% | 104% | 100% | 106% | 104% | 113% | 90.9% | 67.7% | 99.2% | 112% | 99.7% | 92.6% | 102 | 87.6% | 95.5% | 96.4% | 92.9% | 98% | 113% |
